Screens: PubChem BioAssay, The Scripps Research Institute Molecular Screening Center
FBW7 act: FBW7 E3 ligase activators, primary screen, biochemical, AlphaScreen, human | F-box/WD repeat-containing protein 7 (Homo sapiens), Q969H0 | AlphaScreen FBW7–phospho-cyclin E peptide binding, activator screen | normalized activity (activation), % at 26.1 µM | 0.13% of 650,000 active; in the data active = normalized activity above about 1.9%;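 note: purified mutant Fbw7 with reduced substrate affinity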
GPR151 activ: activators of human GPR151, primary screen, cell-based, PathHunter beta-arrestin, luminescence | G-protein coupled receptor 151 (Homo sapiens), Q8TDV0 | PathHunter beta-arrestin GPR151 cells | activation, % at 11.2 µM | 1% of 650,000 active | AID 1508602, 2020; in the data active = activation above about 4.9%;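 note: 0% = median of compound wells and 100% = cells with positive control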
Target sequence (Q8TDV0 whole entry, looked up): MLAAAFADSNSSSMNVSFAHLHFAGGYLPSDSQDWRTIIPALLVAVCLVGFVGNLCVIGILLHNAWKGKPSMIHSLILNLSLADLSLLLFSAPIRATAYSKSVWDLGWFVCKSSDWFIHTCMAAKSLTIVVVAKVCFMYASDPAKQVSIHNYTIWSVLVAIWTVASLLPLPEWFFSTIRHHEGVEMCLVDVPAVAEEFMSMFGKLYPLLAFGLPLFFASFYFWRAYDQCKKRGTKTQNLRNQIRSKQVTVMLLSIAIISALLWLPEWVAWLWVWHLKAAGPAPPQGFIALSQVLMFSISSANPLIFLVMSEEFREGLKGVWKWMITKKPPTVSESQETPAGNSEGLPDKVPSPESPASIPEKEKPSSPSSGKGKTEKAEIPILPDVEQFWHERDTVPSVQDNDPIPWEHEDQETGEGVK
TEAD-YAP inh: TEAD-YAP interaction inhibition, primary screen, TEAD-YAP interaction inhibitor project, luminescence, HEK-TIYL cells; inhibition, % at 9.12 µM; TEAD-Gal4/YAP UAS-luciferase luminescence; 1.4% of 640,000 active; in the data active = inhibition above about 32%;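 note: 0% = median of test compound wells and 100% = reference inhibitor wells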
MITF primary: MITF inhibitors, primary screen, biochemical, AlphaScreen, human; AlphaScreen MITF homodimerization, bead proximity signal; inhibition, % at 2.6 µM; 0.91% of 650,000 active; AID 1259374, 2018; in the data active = inhibition above about 50%;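 note: 0% = vehicle wells with protein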
* = called active by the depositor. Only some compounds are listed: those with a hit (about 3.5% of all), similar ones and a draw of the others.

SMILES	FBW7 act	GPR151 activ	TEAD-YAP inh	MITF primary
Cc1cc(C)c(NC(=O)Cn2cnc3ccccc32)c(C)c1	0.1	3.5	42.3*	2.4
COc1ccc(C2=NN3C(C2)c2cc(Br)ccc2OC3c2ccc(C(C)C)cc2)cc1 (stereo unspecified)	-0.1	1.1	-57.2	4.9
CC(=O)c1cccc(NS(=O)(=O)c2cc([N+](=O)[O-])ccc2C)c1	0.0	-0.7	2.8	-4.0
CNC(=O)c1cc(Cl)c(OC)c(OC)c1	0.1	-0.5	5.7	6.2
O=C1N=C(N2CCOCC2)S/C1=C/c1ccc(O)cc1	-0.3	-0.1	47.0*	8.0
COc1ccc(-c2csc(/C(C#N)=C/c3ccc(OC)c(O)c3)n2)cc1	0.2	-0.6	-2.8	18.8
COc1ccc(CCCC(=O)N/N=C/c2cccc(OC)c2O)cc1C	-0.2	-0.5	42.3*	-6.7
COc1ccccc1C(=O)Nc1ccccc1NC(=O)Nc1cccs1	-0.3	4.0	-13.9	0.2
Cc1cc(N2CCN(c3nc4ccccc4s3)CC2)n2ncnc2n1	0.0	1.3	50.8*	-20.3
O=C(NCCc1ccccc1)C1CCN(C(=O)N2CCOc3ccccc32)CC1	0.4	-2.1	2.2	8.8
O=C(NCc1nc2ccccc2[nH]1)c1cccc(-c2ccc(N3CCOCC3)nc2)c1	-0.1	3.9	43.1*	3.0
Clc1ccc(Nc2nc3nonc3nc2N2CCCCC2)cc1	0.0	1.5	33.4*	16.4
CCCCCOc1ccc(NC(=O)CSc2cccc3cccnc23)cc1	-0.8	-0.8	37.3*	3.7
CN(C)CCC(=O)OC1CCCCC1S(=O)Cc1ccc(C(C)(C)C)cc1 (stereo unspecified)	-0.3	0.9	-7.5	15.5
Nc1ncnc(N2CCc3ccccc32)c1[N+](=O)[O-]	-0.1	1.9	36.2*	-2.8
Cc1ccc2nc(-c3ccc(O)cc3)sc2c1	0.1	-7.3	98.0*	9.0
O=C(Nc1nnc(-c2ccccc2)o1)c1ccc([N+](=O)[O-])s1	-0.1	2.6	1.4	0.1
COc1cc(-c2nc3sc(C)c(C)c3c(=O)o2)cc(OC)c1OC	2.3*	0.0	-3.8	-2.6
O=C1CCCN1CCCNc1nc(Nc2ccccc2)c2ncn(C3CCCCC3)c2n1	0.6	-1.7	64.3*	-0.9
FC(F)(F)c1cccc(Nc2nc3nonc3nc2Nc2ccc(Cl)cc2)c1	-0.1	2.0	81.5*	-0.2
C=CCNC(=O)c1cc(-c2ccc(O)cc2)on1	0.1	-1.1	33.8*	6.4
O=[N+]([O-])c1c(Cl)cc(O)c2c1C1C=CCC1C(c1ccc(Cl)cc1)N2 (stereo unspecified)	0.1	1.0	14.0	32.0
O=C(NCCOc1cccnc1)c1ccc(OC2CCN(CCc3ccccc3)CC2)cc1	-0.1	-1.6	42.1*	17.0
Cc1ccc2oc(-c3ccc(C(=O)Nc4ccc(NC(=O)C(C)(C)C)cc4)cc3)nc2c1	-0.1	1.9	-38.6	-2.4
O=C(Nc1ccc(C23CC4CC(CC(C4)C2)C3)cc1)c1cc([N+](=O)[O-])ccc1Cl	0.0	-0.2	29.9	12.1
SMILES	FBW7 act	GPR151 activ	TEAD-YAP inh	MITF primary
COc1cc2c(C(=O)N(C)c3ccccc3C)cn(CC(C)C)c(=O)c2cc1OC	2.2*	0.9	-16.8	-8.9
Cc1ccc(OCCCC(=O)Nc2ccc(S(=O)(=O)Nc3nc(C)cc(C)n3)cc2)cc1	0.1	-0.4	8.1	5.9
CCNc1nc(NCC)nc(Sc2ccc([N+](=O)[O-])cc2[N+](=O)[O-])n1	0.0	-0.3	50.5*	0.9
CC(=O)C(=Cc1cc(C)n(CC(F)(F)F)c1C)C(C)=O	0.0	-0.7	-6.0	2.5
CCCNC(=O)CCC(=O)N1CCOc2ccccc21	-0.1	1.5	4.0	6.1
Cc1nc(C)n(-c2ccc(Nc3cc(-c4nn(-c5ccc(C#N)cc5)cc4-c4ccccc4)ccn3)cc2)n1	0.6	-2.3	41.7*	17.8
CN1CCN(c2ccc(CNS(=O)(=O)Cc3cccc(C(F)(F)F)c3)cc2)CC1	-0.2	0.1	38.2*	4.5
O=C(NC(Cc1ccccc1)C(=O)NC1CC1)OCc1ccccc1 (stereo unspecified)	0.1	2.4	4.8	1.2
CCC(C(=O)NCc1ccc2c(c1)OCO2)n1c2ccccc2c2nc(=O)cc(C)n21 (stereo unspecified)	0.0	0.0	-3.7	5.4
O=C(NCCOC12CC3CC(CC(C3)C1)C2)c1cc([N+](=O)[O-])ccc1Cl	0.0	-0.7	33.0*	6.7
CCN(C(=O)c1ccc(S(C)(=O)=O)cc1)C12CC3CC(CC(C3)C1)C2	0.0	2.3	-3.0	4.0
C=CCN(CC=C)C(=S)Nc1ccc(S(N)(=O)=O)cc1	-0.1	0.2	-1.8	3.0
CCCc1oc2ccc(NS(=O)(=O)c3ccc(C)cc3)cc2c1C(=O)OCC	0.1	0.3	57.1*	17.4
O=P(CCO)(c1ccccc1)c1ccccc1	0.1	-1.7	0.6	16.9
CCCC/C(O)=C/c1nc2ccccc2[nH]c1=O	-0.1	0.6	-9.1	-2.9
COC(=O)c1ccc2c(c1)C(=O)/C(=C/c1cccc(O)c1)O2	-0.1	-1.6	41.8*	13.0
CCOC(=O)c1ccc(NCc2ccc([N+](=O)[O-])cc2)cc1	-0.1	-0.9	-5.2	-7.1
CCOC(=O)c1cc2c(=O)n3ccccc3nc2n(C)c1=NC(=O)c1ccc(C(C)(C)C)cc1	0.0	0.9	10.6	8.4
COc1ccc(-c2nc(CCn3c(C)nc4ccccc43)no2)cc1	-0.1	1.9	38.3*	-7.5
CCOc1ccc(-n2c(-c3ccccc3)c[n+]3c2CCCCC3)cc1	0.1	-0.6	65.6*	19.2
N#Cc1c(-n2ncnc2-c2ccc(Cl)cc2)sc2c1CCCCC2	0.4	-0.3	1.9	11.4
OCCCNc1ccc2ncc(-c3cccc(Cl)c3)n2n1	-0.5	0.2	53.1*	0.2
COc1ccc(-c2cn3ccccc3n2)cc1Br	-0.1	-6.6	-27.8	-3.2
O=C1CCCN1CCCNc1nc(-c2ccc(N3CCOCC3)nc2)nc2c1ncn2CCN1CCCC1=O	-0.2	0.1	1.7	-5.6
CC(=O)NCC1CCC2(CCN(Cc3ccc(F)cc3)CC2)O1 (stereo unspecified)	0.2	-1.9	9.4	13.8
COc1cccc(C2C(C#N)=C(N)N(N(C)C)C3=C2C(=O)CC(c2ccccc2)C3)c1OC (stereo unspecified)	0.0	-1.8	55.0*	21.1
CCn1c(=O)cc(SCC(=O)Nc2cc(Cl)ccc2OC)c2ccccc21	1.2	-0.1	-6.5	2.9
CC(C)(C)c1ccc(C(=O)N2CCCCCC2=O)cc1	-0.1	-0.7	55.2*	-6.8
Cc1ccc2nc(-c3ccc(NC(=O)/C=C/c4ccccc4)cc3)sc2c1	0.0	-0.4	-21.7	3.9
